In PMC7862700, “An all-to-all approach to the identification of sequence-specific readers for epigenetic DNA modifications on cytosine”:

The sequences below were run against SPI1 (Homo sapiens, UniProt P17947 1-270) (assay: DAPPL (digital affinity profiling via proximity ligation, sequencing); 10 mM Tris-HCl pH 7.5, 50 mM NaCl, 1 mM DTT, 4% glycerol, room temperature, 30 min; GST-TFs on glutathione beads, 16-mer random dsDNA library, 0.1% formaldehyde crosslink after washing; high values mean tight binding). Conditions: protein: recombinant; tags: N-terminal GST; dsDNA, one strand shown.
How it was run: (§1)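 A tag-only sample was pooled with DNA-barcoded human transcription factors that had been expressed in yeast as GST fusions and captured on glutathione beads. The pools were incubated for 30 min at room temperature with 200 nmole of a random double-stranded 16-mer DNA library in Tris/NaCl/DTT/glycerol buffer, then washed, crosslinked with 0.1% formaldehyde, proximity-ligated (BsaI/T4 ligase, 1 h, 37 °C), PCR-amplified and sequenced on an Illumina NextSeq500. Binding signal is each hexamer's read frequency for a factor divided by its frequency for the tag-only sample.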

Point of comparison: CTGGGT, binding signal 1.13 fold enrichment (6-mer frequency, TF over GST control). Against it:
- ACATAC — higher, 1.16 fold enrichment (6-mer frequency, TF over GST control)
- GACATC — higher, 1.26 fold enrichment (6-mer frequency, TF over GST control)
- ATCAAT — lower, 1.06 fold enrichment (6-mer frequency, TF over GST control)
- GTCTTA — higher, 1.14 fold enrichment (6-mer frequency, TF over GST control)
- AGCGAC — lower, 1.06 fold enrichment (6-mer frequency, TF over GST control)
- TGAAAC — higher, 1.28 fold enrichment (6-mer frequency, TF over GST control)
- AACCGG — higher, 1.7 fold enrichment (6-mer frequency, TF over GST control)
- CGACTA — higher, 1.29 fold enrichment (6-mer frequency, TF over GST control)
- CGATAT — lower, 1.03 fold enrichment (6-mer frequency, TF over GST control)
- TGTTTA — lower, 1.12 fold enrichment (6-mer frequency, TF over GST control)
- TGCCTT — higher, 1.44 fold enrichment (6-mer frequency, TF over GST control)
- TAAGCT — lower, 1.1 fold enrichment (6-mer frequency, TF over GST control)
- GATAAT — lower, 1.09 fold enrichment (6-mer frequency, TF over GST control)
- TCGTTC — higher, 1.17 fold enrichment (6-mer frequency, TF over GST control)
- ATTGCT — lower, 1.1 fold enrichment (6-mer frequency, TF over GST control)
- TCATCA — lower, 1.1 fold enrichment (6-mer frequency, TF over GST control)
- TGTCTC — higher, 1.29 fold enrichment (6-mer frequency, TF over GST control)
- GTACAT — higher, 1.28 fold enrichment (6-mer frequency, TF over GST control)
- CCACTG — higher, 1.16 fold enrichment (6-mer frequency, TF over GST control)
- CCCACT — higher, 1.39 fold enrichment (6-mer frequency, TF over GST control)
- TCTCAA — higher, 1.22 fold enrichment (6-mer frequency, TF over GST control)
- GCTCAT — higher, 1.21 fold enrichment (6-mer frequency, TF over GST control)
- TGCCAT — higher, 1.17 fold enrichment (6-mer frequency, TF over GST control)
- ATTAAC — higher, 1.18 fold enrichment (6-mer frequency, TF over GST control)
- CGTAAC — lower, 1.08 fold enrichment (6-mer frequency, TF over GST control)
- ACGGAA — higher, 2.02 fold enrichment (6-mer frequency, TF over GST control)
- AGCCTA — lower, 1.02 fold enrichment (6-mer frequency, TF over GST control)
- CACTGT — lower, 1.11 fold enrichment (6-mer frequency, TF over GST control)
- TCCATC — higher, 1.19 fold enrichment (6-mer frequency, TF over GST control)
- TTGCTC — higher, 1.3 fold enrichment (6-mer frequency, TF over GST control)
- TTAGAA — the same, 1.13 fold enrichment (6-mer frequency, TF over GST control)
- CACATC — higher, 1.37 fold enrichment (6-mer frequency, TF over GST control)
- TCTACA — higher, 1.14 fold enrichment (6-mer frequency, TF over GST control)
- ACTACA — the same, 1.13 fold enrichment (6-mer frequency, TF over GST control)
- ATGGGC — higher, 1.35 fold enrichment (6-mer frequency, TF over GST control)
- TGAACC — higher, 1.15 fold enrichment (6-mer frequency, TF over GST control)
- CCATTC — higher, 1.16 fold enrichment (6-mer frequency, TF over GST control)
- TTAGGT — lower, 1.02 fold enrichment (6-mer frequency, TF over GST control)

The sequences below were run against SPIB (Homo sapiens, UniProt Q01892 1-262) in the same assay as above. Conditions: protein: recombinant; tags: N-terminal GST; dsDNA, one strand shown.
How it was run: as §1

Sequence of SPIB (Q01892 whole entry): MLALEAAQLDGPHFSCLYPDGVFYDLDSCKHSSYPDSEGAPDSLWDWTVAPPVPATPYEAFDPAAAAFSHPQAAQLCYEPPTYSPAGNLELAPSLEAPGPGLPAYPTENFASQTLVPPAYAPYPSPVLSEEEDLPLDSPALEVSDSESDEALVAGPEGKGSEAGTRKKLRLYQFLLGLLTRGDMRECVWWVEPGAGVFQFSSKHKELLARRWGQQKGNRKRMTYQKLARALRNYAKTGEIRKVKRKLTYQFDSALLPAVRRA

Point of comparison: TGTCTC, binding signal 1.28 fold enrichment (6-mer frequency, TF over GST control). Against it:
- ACATAC — lower, 1.09 fold enrichment (6-mer frequency, TF over GST control)
- GACATC — higher, 1.3 fold enrichment (6-mer frequency, TF over GST control)
- ATCAAT — lower, 1.07 fold enrichment (6-mer frequency, TF over GST control)
- GTCTTA — lower, 1.14 fold enrichment (6-mer frequency, TF over GST control)
- AGCGAC — lower, 1.16 fold enrichment (6-mer frequency, TF over GST control)
- TGAAAC — lower, 1.18 fold enrichment (6-mer frequency, TF over GST control)
- AACCGG — higher, 1.64 fold enrichment (6-mer frequency, TF over GST control)
- CGACTA — higher, 1.32 fold enrichment (6-mer frequency, TF over GST control)
- CGATAT — lower, 1.02 fold enrichment (6-mer frequency, TF over GST control)
- TGTTTA — lower, 1.21 fold enrichment (6-mer frequency, TF over GST control)
- TGCCTT — higher, 1.35 fold enrichment (6-mer frequency, TF over GST control)
- TAAGCT — lower, 1.18 fold enrichment (6-mer frequency, TF over GST control)
- GATAAT — lower, 1.12 fold enrichment (6-mer frequency, TF over GST control)
- TCGTTC — lower, 1.23 fold enrichment (6-mer frequency, TF over GST control)
- ATTGCT — higher, 1.3 fold enrichment (6-mer frequency, TF over GST control)
- TCATCA — lower, 1.14 fold enrichment (6-mer frequency, TF over GST control)
- GTACAT — higher, 1.36 fold enrichment (6-mer frequency, TF over GST control)
- CCACTG — lower, 1.15 fold enrichment (6-mer frequency, TF over GST control)
- CTGGGT — lower, 1.09 fold enrichment (6-mer frequency, TF over GST control)
- CCCACT — lower, 1.26 fold enrichment (6-mer frequency, TF over GST control)
- TCTCAA — higher, 1.33 fold enrichment (6-mer frequency, TF over GST control)
- GCTCAT — higher, 1.31 fold enrichment (6-mer frequency, TF over GST control)
- TGCCAT — lower, 1.16 fold enrichment (6-mer frequency, TF over GST control)
- ATTAAC — lower, 1.24 fold enrichment (6-mer frequency, TF over GST control)
- CGTAAC — lower, 1.16 fold enrichment (6-mer frequency, TF over GST control)
- ACGGAA — higher, 1.93 fold enrichment (6-mer frequency, TF over GST control)
- AGCCTA — lower, 1.02 fold enrichment (6-mer frequency, TF over GST control)
- CACTGT — lower, 1.22 fold enrichment (6-mer frequency, TF over GST control)
- TCCATC — lower, 1.16 fold enrichment (6-mer frequency, TF over GST control)
- TTGCTC — lower, 1.25 fold enrichment (6-mer frequency, TF over GST control)
- TTAGAA — lower, 1.03 fold enrichment (6-mer frequency, TF over GST control)
- CACATC — higher, 1.46 fold enrichment (6-mer frequency, TF over GST control)
- TCTACA — lower, 1.18 fold enrichment (6-mer frequency, TF over GST control)
- ACTACA — the same, 1.28 fold enrichment (6-mer frequency, TF over GST control)
- ATGGGC — higher, 1.3 fold enrichment (6-mer frequency, TF over GST control)
- TGAACC — lower, 1.15 fold enrichment (6-mer frequency, TF over GST control)
- CCATTC — lower, 1.09 fold enrichment (6-mer frequency, TF over GST control)
- TTAGGT — lower, 1.12 fold enrichment (6-mer frequency, TF over GST control)

What follows are sequences tested against T1, ELK3 (Homo sapiens, UniProt P41970 1-407) in the same assay as above. Conditions: protein: recombinant; tags: N-terminal GST; dsDNA, one strand shown.
T1 sequence: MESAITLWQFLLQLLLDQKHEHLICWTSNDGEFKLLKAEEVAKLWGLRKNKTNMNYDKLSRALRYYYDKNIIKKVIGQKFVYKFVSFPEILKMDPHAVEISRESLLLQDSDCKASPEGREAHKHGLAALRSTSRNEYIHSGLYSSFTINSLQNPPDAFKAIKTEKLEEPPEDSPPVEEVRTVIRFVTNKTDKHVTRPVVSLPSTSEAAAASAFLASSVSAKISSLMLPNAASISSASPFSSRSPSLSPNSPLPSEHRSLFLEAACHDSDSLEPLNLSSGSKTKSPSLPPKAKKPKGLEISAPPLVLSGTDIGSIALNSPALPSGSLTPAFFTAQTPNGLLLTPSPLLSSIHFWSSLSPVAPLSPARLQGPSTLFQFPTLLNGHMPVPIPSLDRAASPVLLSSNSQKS
How it was run: as §1

Point of comparison: CCACTG, binding signal 1.2 fold enrichment (6-mer frequency, TF over GST control). Against it:
- ACATAC — lower, 1.17 fold enrichment (6-mer frequency, TF over GST control)
- GACATC — higher, 1.38 fold enrichment (6-mer frequency, TF over GST control)
- ATCAAT — lower, 1.06 fold enrichment (6-mer frequency, TF over GST control)
- GTCTTA — lower, 1.06 fold enrichment (6-mer frequency, TF over GST control)
- AGCGAC — lower, 1.04 fold enrichment (6-mer frequency, TF over GST control)
- TGAAAC — higher, 1.33 fold enrichment (6-mer frequency, TF over GST control)
- AACCGG — higher, 1.54 fold enrichment (6-mer frequency, TF over GST control)
- CGACTA — higher, 1.3 fold enrichment (6-mer frequency, TF over GST control)
- CGATAT — lower, 1.06 fold enrichment (6-mer frequency, TF over GST control)
- TGTTTA — the same, 1.2 fold enrichment (6-mer frequency, TF over GST control)
- TGCCTT — higher, 1.24 fold enrichment (6-mer frequency, TF over GST control)
- TAAGCT — lower, 1.12 fold enrichment (6-mer frequency, TF over GST control)
- GATAAT — lower, 1.12 fold enrichment (6-mer frequency, TF over GST control)
- TCGTTC — higher, 1.23 fold enrichment (6-mer frequency, TF over GST control)
- ATTGCT — higher, 1.22 fold enrichment (6-mer frequency, TF over GST control)
- TCATCA — lower, 1.18 fold enrichment (6-mer frequency, TF over GST control)
- TGTCTC — lower, 1.15 fold enrichment (6-mer frequency, TF over GST control)
- GTACAT — higher, 1.44 fold enrichment (6-mer frequency, TF over GST control)
- CTGGGT — lower, 1.1 fold enrichment (6-mer frequency, TF over GST control)
- CCCACT — higher, 1.42 fold enrichment (6-mer frequency, TF over GST control)
- TCTCAA — higher, 1.43 fold enrichment (6-mer frequency, TF over GST control)
- GCTCAT — lower, 1.16 fold enrichment (6-mer frequency, TF over GST control)
- TGCCAT — lower, 1.12 fold enrichment (6-mer frequency, TF over GST control)
- ATTAAC — higher, 1.26 fold enrichment (6-mer frequency, TF over GST control)
- CGTAAC — lower, 1.07 fold enrichment (6-mer frequency, TF over GST control)
- ACGGAA — higher, 1.94 fold enrichment (6-mer frequency, TF over GST control)
- AGCCTA — lower, 1.12 fold enrichment (6-mer frequency, TF over GST control)
- CACTGT — lower, 1.03 fold enrichment (6-mer frequency, TF over GST control)
- TCCATC — higher, 1.28 fold enrichment (6-mer frequency, TF over GST control)
- TTGCTC — lower, 1.01 fold enrichment (6-mer frequency, TF over GST control)
- TTAGAA — lower, 1.06 fold enrichment (6-mer frequency, TF over GST control)
- CACATC — higher, 1.61 fold enrichment (6-mer frequency, TF over GST control)
- TCTACA — higher, 1.23 fold enrichment (6-mer frequency, TF over GST control)
- ACTACA — lower, 1.11 fold enrichment (6-mer frequency, TF over GST control)
- ATGGGC — higher, 1.37 fold enrichment (6-mer frequency, TF over GST control)
- TGAACC — lower, 1.12 fold enrichment (6-mer frequency, TF over GST control)
- CCATTC — higher, 1.29 fold enrichment (6-mer frequency, TF over GST control)
- TTAGGT — lower, 1.17 fold enrichment (6-mer frequency, TF over GST control)
